# Assay results: PubChem BioAssay (Tox21)
# Activity calls are given as the source filed them. A call without a number means that no potency is given here. The call rests on the fitted dose curve.
# Biological target: Muscarinic acetylcholine receptor M1 (Homo sapiens) (UniProt P11229)
# Experiment: Cholinergic receptor muscarinic 1 (CHRM1) small molecule agonists, cell-based qHTS assay (AID 1963589); further: nearly all actives have a fitted effect of over 35% in size
# Conditions: CHRM1-CHO cells, agonist mode, calcium flux fluorescence; series mostly up to 76.8 µM
# From the text: National Center for Advancing Translational Sciences [NCATS]
# Division of Preclinical Innovation [DPI]
# U.S. Environmental Protection Agency [EPA]
# National Institutes of Environmental Health Sciences [NIEHS]
# National Toxicology Program [NTP]
# U.S. Food and Drug Administration [FDA]
# The CHRM1 is a muscarinic receptor. This receptor plays a crucial role in learning and memory processes and has long been identified as a promising therapeutic target for the improvement of cognitive decline in Alzheimer's disease (AD). The CHRM1-CHO cell line stably expressing human muscarinic acetylcholine receptor M1 (CHRM1) can be used for screening agonists and antagonists of interactions between CHRM1 and its ligands. The CHRM1-CHO Calcium Flux Assay is a homogeneous fluorescence-based assay for detecting the intracellular calcium level using FDSS kinetic plate reader system.
# CHRM1-CHO cells were dispensed at 1000 cells/3uL/well in 1536-well black-clear bottom plates using a Multidrop Dispenser. After the assay plates were incubated at a 37 C/5% CO2 incubator for 18 h, 3 uL of Dye Loading Buffer was transferred to the assay plate by a Flying Reagent Dispenser. The assay plates were incubated at 37 C for 1h. For agonist mode, 23 nL of compounds dissolved in DMSO, positive controls or DMSO only was transferred to the assay plate by a pin tool. […] Each test compound was measured at 15 concentrations in three independent runs.
# Potency means the concentration at half of the fitted maximal effect.
# Sequence of Muscarinic acetylcholine receptor M1 (Homo sapiens) (P11229 whole entry, looked up): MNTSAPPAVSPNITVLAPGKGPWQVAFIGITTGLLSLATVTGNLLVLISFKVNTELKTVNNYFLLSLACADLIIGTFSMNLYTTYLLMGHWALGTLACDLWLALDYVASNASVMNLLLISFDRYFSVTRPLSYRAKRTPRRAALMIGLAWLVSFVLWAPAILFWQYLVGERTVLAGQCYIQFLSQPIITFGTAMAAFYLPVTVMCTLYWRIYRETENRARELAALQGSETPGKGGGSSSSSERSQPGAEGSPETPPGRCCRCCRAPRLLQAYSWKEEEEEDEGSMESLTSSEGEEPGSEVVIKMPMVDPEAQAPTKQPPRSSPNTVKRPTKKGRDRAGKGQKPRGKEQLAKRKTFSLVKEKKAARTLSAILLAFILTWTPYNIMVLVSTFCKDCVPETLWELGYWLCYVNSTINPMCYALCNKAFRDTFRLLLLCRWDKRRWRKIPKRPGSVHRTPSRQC
row,SMILES,Potency
1,CCCCCCCCCCCCCC(=O)O,inactive
2,CC1(C)NC(=O)N(c2ccc([N+](=O)[O-])c(C(F)(F)F)c2)C1=O,inactive
3,CCCCCC/C=C/CCCCCCCC(=O)O,inactive
4,CCCCN(CCCC)CCCC,inactive
5,O=C(O)CC(O)C(=O)O (stereo not given),inactive
6,CC(=O)Nc1ccc(C(=O)O)cc1,inactive
7,O=C(O)CCCC[C@@H]1SC[C@@H]2NC(=O)N[C@@H]21,inactive
8,CC1=CC(=O)CC(C)(C)C1,inactive
9,Brc1cc(Oc2cc(Br)c(Br)c(Br)c2Br)c(Br)c(Br)c1Br,inactive
10,C=Cc1ccc(C)cc1,inactive
11,CCCCC(CC)COC(=O)c1ccc(N(C)C)cc1 (stereo not given),inactive
12,O=C(O)Cc1c[nH]c2ccccc12,inactive
13,O=C(O)c1cccc(C(=O)O)c1,inactive
14,O=C1OC2(c3ccccc31)c1cc(I)c(O)c(I)c1Oc1c2cc(I)c(O)c1I,33.4 µM (active) [middle of 4 runs]
15,COC(C)COC(C)COC(C)CO (stereo not given),inactive
16,CC(=O)OCCC(C)C,inactive
17,CC(=O)C(=O)O,inactive
18,OCCOCCN1CCN(C(c2ccccc2)c2ccc(Cl)cc2)CC1 (stereo not given),inactive
19,CCO[Si](CCCN)(OCC)OCC,inactive
20,COc1ccc([N+](=O)[O-])cc1N,inactive

row,SMILES,Potency
1,O=CCCCC=O,inactive
2,CC(=O)/C=C/C1=C(C)CCCC1(C)C,inactive
3,CN(C)CCOC(=O)COc1ccc(Cl)cc1,inactive
4,O=S1(=O)CCCO1,inactive
5,O=C1NS(=O)(=O)c2ccccc21,inactive
6,CCCCCCCCCCCCCCCCCC(=O)OCC(O)CO (stereo not given),inactive
7,O=C(OCc1ccccc1)c1ccccc1O,inactive
8,O=C(O)C(=O)O,inactive
9,C=C(C)C1CC=C(C)C(OC(C)=O)C1 (stereo not given),inactive
10,Cc1cc(C)c(C)cc1C,inactive
11,CN(C)Cc1cc(CN(C)C)c(O)c(CN(C)C)c1,inactive
12,COc1ccc(O)cc1,inactive
13,CCCCCC1=CCCC1=O,inactive
14,CCCCCCCC(=O)OCC(COC(=O)CCCCCCC)OC(=O)CCCCCCC,inactive
15,O=C(O)c1ccccc1Nc1cccc(C(F)(F)F)c1,inactive
16,O=[Se](O)O,inactive
17,COc1ccc(OC)cc1,inactive
18,COCC(=O)O,inactive
19,[Na+],inactive
20,CCCC[P+](CCCC)(CCCC)CCCC,inactive
